Activity calls are given as the source filed them.
Key:
[1] = biological target: Albumin (Bos taurus) (UniProt P02769); assay: bovine serum albumin binders on microarray, profiling panel, artefact control for SMM control protein annotation, biochemical, small-molecule microarray, Alexa647 label, 635/667 nm fluorescence (AID 1118); details: BSA-A647 binding, fluorescence 635 nm, higher = more signal;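 further: score merges 667 nm emission intensity and signal-to-noise per printed compound spot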
[2] = small-molecule microarray binders of probe aXIP, primary screen, biochemical, NeuroSMM set, 635/667 nm fluorescence (AID 1119); details: higher = more signal, called active from +8 up or from −8 down;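 further: probe is the protein aXip251-270 applied at 1 µg/mL to compound-printed slides; binding of probe to printed compounds measured as 667 nm fluorescence plus signal to noise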
[3] = small-molecule binders of probe aNOTCH3, primary screen, biochemical, small-molecule microarray, 635/667 nm fluorescence (AID 1120); details: higher = more signal;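 further: probe is a biotin-tagged antibody raised against NOTCH3 rather than NOTCH3 protein; score merges spot fluorescence near 667 nm with spot signal to noise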
[4] = small-molecule binders of probe aNOTCH2, primary screen, biochemical, small-molecule microarray, 635/667 nm fluorescence (AID 1121); details: higher = more signal;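 further: score merges feature fluorescence read at 667 nm with its signal to noise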
[5] = biological target: Carbonic anhydrase 2 (Homo sapiens) (UniProt P00918); assay: CAII small-molecule binders, profiling panel, biochemical, small-molecule microarray, Alexa647-labelled CAII (AID 1122); details: CAII-A647 binding fluorescence, higher = more signal
[6] = COS7 lysate on small-molecule microarray, probe aHis, 635 nm (AID 1123); details: COS7 cell lysate, fluorescence, higher = more signal;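 further: z-score combines 667nm fluorescence intensity with signal-to-noise per printed compound spot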
[7] = compound binding in COS7 lysate, probe aLAP1, primary screen, cell lysate, small-molecule microarray (AID 1124); details: probe aLAP1, fluorescence, higher = more signal;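 further: lysate comes from COS7 cells expressing LAP1 and is applied at 0.3 µg/mL; score merges spot fluorescence near 667 nm with signal-to-noise over triplicate slides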
[8] = system: Sam68 (KHDRBS1); assay: Sam68 small-molecule binders, primary screen, biochemical, small-molecule microarray, 635 nm fluorescence (AID 1125); details: small-molecule microarray binding, higher = more signal;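 further: score merges 667 nm channel intensity with signal to noise over triplicate slides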
[9] = system: Chordin-like protein 2 (CHRDL2); assay: CHRDL2 small-molecule binders, primary screen, biochemical, small-molecule microarray, 635 nm fluorescence (AID 1126); details: small-molecule microarray binding, fluorescence 635 nm; higher = more signal;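 further: printed compound slides probed with Chrdl2 protein at 4 µg/mL for 1 h at 4 C; score merges 667 nm emission intensity with signal to noise over three replicate slides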
[10] = biological target: Concanavalin-A (Canavalia ensiformis) (UniProt P02866); assay: ConA small-molecule binders, primary screen, artefact control for SMM control protein annotation, biochemical, small-molecule microarray, Alexa647 label, 635 nm (AID 1127); details: ConA-A647 binding fluorescence, higher = more signal;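 further: z combines 667 nm emission intensity with signal-to-noise across three replicate slides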
Sequence of Concanavalin-A (Canavalia ensiformis) (P02866 whole entry, looked up): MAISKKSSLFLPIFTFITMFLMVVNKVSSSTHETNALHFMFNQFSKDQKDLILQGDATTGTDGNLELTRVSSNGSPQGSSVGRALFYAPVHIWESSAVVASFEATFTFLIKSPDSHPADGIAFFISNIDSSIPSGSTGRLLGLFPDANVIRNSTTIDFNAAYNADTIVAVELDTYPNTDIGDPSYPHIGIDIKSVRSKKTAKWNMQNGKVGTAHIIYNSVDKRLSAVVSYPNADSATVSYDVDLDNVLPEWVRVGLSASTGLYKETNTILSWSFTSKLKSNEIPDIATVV

[11] = anti-His antibody binders, primary screen, artefact control for SMM control protein annotation, biochemical, small-molecule microarray, 635 nm fluorescence (AID 1128); details: anti-His Alexa647 antibody binding, higher = more signal;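 further: score merges feature fluorescence with signal-to-noise for each printed compound spot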
[12] = system: Human papillomavirus type 1a E7 protein (residues 1-88); assay: HPV1a E7 small-molecule binders, primary screen, biochemical, small-molecule microarray, residues 1-88, 635 nm (AID 1129); details: small-molecule microarray binding, fluorescence 635 nm; higher = more signal
[13] = biological target: Focal adhesion kinase 1 (Homo sapiens) (UniProt Q05397); assay: small-molecule microarray binders of FAK, primary screen, biochemical, 635/667 nm fluorescence, BSA, DTT (AID 1130); details: PTK2 binding, 635 nm fluorescence, higher = more signal;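 further: composite of spot emission at 667 nm and signal to noise over triplicate slides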
Sequence of Focal adhesion kinase 1 (Homo sapiens) (Q05397 whole entry, looked up): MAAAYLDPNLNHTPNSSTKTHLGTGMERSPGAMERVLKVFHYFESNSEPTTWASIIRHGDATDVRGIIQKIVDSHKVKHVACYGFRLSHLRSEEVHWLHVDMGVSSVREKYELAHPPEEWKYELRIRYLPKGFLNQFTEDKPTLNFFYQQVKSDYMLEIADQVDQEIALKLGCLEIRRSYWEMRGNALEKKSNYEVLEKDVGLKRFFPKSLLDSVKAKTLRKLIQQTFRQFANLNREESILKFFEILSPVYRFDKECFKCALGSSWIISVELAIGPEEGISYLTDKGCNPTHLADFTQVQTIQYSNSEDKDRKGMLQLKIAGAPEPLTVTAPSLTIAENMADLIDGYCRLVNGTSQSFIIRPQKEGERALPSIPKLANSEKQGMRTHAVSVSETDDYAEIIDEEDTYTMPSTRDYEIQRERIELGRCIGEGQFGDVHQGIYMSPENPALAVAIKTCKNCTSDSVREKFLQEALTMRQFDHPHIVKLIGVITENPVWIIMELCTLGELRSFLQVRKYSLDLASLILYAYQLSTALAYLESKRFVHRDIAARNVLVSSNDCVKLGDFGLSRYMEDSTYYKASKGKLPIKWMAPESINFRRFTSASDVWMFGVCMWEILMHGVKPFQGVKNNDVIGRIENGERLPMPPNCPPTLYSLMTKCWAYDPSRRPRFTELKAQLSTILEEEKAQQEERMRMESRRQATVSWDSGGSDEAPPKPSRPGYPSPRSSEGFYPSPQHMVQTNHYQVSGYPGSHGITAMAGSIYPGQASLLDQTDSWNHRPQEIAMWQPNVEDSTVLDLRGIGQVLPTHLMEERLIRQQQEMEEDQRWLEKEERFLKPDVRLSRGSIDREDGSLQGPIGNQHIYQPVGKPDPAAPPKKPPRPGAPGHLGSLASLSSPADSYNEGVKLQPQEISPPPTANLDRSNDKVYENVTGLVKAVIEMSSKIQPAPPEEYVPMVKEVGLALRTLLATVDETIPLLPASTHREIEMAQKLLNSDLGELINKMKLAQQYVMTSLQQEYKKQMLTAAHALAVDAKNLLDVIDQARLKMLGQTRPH

[14] = system: Fibrinogen (Alexa647-labelled); assay: fibrinogen binders on compound microarrays, profiling panel, artefact control for SMM control-protein annotation, biochemical, small-molecule microarray, 635/667 nm fluorescence (AID 1131); details: fibrinogen-A647 binding fluorescence, higher = more signal;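 further: z-score merges 667 nm fluorescence with per-spot signal-to-noise over triplicate slides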
[15] = biological target: Follistatin (Homo sapiens) (UniProt P19883); assay: follistatin binders on small-molecule microarrays, primary screen, biochemical, small-molecule microarray, 635/667 nm fluorescence (AID 1132); details: FST binding, 635 nm fluorescence, higher = more signal
Sequence of Follistatin (Homo sapiens) (P19883 whole entry, looked up): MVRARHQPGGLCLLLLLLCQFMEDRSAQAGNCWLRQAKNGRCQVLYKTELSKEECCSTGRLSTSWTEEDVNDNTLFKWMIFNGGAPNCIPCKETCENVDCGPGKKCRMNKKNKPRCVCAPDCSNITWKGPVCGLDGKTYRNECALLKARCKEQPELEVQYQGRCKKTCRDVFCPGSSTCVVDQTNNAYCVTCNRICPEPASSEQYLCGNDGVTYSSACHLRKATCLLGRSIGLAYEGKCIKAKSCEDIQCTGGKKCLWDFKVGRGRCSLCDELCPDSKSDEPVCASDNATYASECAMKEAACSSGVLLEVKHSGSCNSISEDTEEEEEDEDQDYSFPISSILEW

[16] = biological target: Fibroblast growth factor 2 (Homo sapiens) (UniProt P09038); assay: FGF2 binders on small-molecule microarrays, primary screen, biochemical, small-molecule microarray, 635/667 nm fluorescence (AID 1133); details: small-molecule microarray binding, FGF2, fluorescence 635/667; higher = more signal
Sequence of Fibroblast growth factor 2 (Homo sapiens) (P09038 whole entry, looked up): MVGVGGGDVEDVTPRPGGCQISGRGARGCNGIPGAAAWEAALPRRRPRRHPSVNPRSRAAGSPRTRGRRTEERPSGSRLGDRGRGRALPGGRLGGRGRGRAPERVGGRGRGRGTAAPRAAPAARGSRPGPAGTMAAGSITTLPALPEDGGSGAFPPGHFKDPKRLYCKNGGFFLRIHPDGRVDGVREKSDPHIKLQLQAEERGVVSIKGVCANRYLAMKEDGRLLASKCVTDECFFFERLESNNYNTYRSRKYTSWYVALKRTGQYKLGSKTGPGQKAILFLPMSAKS

[17] = mitochondrial membrane potential change in A549 cells, profiling panel, cell-based, JC-1 fluorescence, basal, 24 h, 100 nL (AID 1138); details: higher = more signal;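 further: A549 lung adenocarcinoma cells under basal conditions with no added stimulus; test concentration not given here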
[18] = system: Lefty1; assay: Lefty1 binders on small-molecule microarrays, primary screen, biochemical, small-molecule microarray, 635/667 nm fluorescence (AID 1139); details: small-molecule microarray binding, fluorescence 635/667; higher = more signal
[19] = system: wheat germ agglutinin (Triticum aestivum), Alexa647-labelled; assay: wheat germ agglutinin binders on compound microarrays, profiling panel, artefact control for SMM control-protein annotation, biochemical, small-molecule microarray, 635/667 nm fluorescence (AID 1140); details: WGA-A647 binding, 635 nm fluorescence, higher = more signal;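 further: score merges 667 nm feature emission with signal to noise over triplicate slides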
[20] = biological target: Luciferin 4-monooxygenase (Photinus pyralis) (UniProt P08659); assay: firefly luciferase enzyme inhibitors, primary screen, biochemical, luminescence, purified enzyme, 2006 set (AID 1141); details: SteadyGlo luminescence, 30 min, higher = more signal, called active from +8 up or from −8 down;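 further: cell-free assay with purified firefly luciferase at 100 ng per well in PBS; test concentration not given here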
Sequence of Luciferin 4-monooxygenase (Photinus pyralis) (P08659 whole entry, looked up): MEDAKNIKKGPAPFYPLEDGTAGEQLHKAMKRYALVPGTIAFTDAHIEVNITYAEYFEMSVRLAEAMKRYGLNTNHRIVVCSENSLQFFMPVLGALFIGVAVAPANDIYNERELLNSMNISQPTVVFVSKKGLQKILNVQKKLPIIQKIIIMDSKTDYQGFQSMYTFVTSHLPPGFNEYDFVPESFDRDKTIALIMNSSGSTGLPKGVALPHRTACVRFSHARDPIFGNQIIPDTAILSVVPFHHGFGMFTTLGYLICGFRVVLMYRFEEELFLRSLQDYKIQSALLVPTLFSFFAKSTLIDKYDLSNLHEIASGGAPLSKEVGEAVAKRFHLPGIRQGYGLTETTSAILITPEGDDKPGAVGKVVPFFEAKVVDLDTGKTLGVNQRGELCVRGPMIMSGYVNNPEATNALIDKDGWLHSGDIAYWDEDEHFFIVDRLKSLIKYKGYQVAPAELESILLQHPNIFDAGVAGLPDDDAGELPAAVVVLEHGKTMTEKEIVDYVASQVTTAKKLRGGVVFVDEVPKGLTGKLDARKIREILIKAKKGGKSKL

Sequence of Albumin (Bos taurus) (P02769 whole entry, looked up): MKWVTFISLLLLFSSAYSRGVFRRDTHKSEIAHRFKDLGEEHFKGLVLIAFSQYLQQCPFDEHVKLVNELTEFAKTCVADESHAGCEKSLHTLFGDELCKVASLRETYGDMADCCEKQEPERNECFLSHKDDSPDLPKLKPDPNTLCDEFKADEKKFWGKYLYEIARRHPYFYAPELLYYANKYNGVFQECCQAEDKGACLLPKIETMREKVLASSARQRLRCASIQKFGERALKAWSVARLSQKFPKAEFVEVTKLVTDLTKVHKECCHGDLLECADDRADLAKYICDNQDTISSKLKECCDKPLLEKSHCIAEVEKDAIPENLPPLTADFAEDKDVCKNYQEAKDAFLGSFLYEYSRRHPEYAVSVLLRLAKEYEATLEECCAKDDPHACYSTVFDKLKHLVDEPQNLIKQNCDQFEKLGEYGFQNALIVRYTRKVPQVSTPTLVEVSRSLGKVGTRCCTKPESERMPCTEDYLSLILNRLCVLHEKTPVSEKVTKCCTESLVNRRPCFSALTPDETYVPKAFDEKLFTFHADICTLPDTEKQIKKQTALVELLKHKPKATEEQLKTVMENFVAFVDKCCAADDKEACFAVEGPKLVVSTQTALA

| SMILES | composite z-score [1] | composite Z-score [2] | composite z-score [3] | composite z-score [4] | composite z-score [5] | composite z-score [6] | composite z-score [7] | composite z-score [8] | composite z-score [9] | composite z-score [10] | composite z-score [11] | composite z-score [12] | composite z-score [13] | composite z-score [14] | composite z-score [15] | composite z-score [16] | z-score [17] | composite z-score [18] | composite z-score [19] | z-score [20] |
| --- | --- | --- | --- | --- | --- | --- | --- | --- | --- | --- | --- | --- | --- | --- | --- | --- | --- | --- | --- | --- |
| CCN1C(C)=C(C(=O)OC)[C@@H](c2ccccc2)N2C(=O)[C@](O)(C(=O)OC)CC(C(C)=O)=C12 | -0.428 | -0.686 (inactive) | -0.15 | -0.207 | -0.174 | -0.0478 | -0.152 | -0.37 | 0.285 | 0.29 | -1.01 | 0.127 | 0.0644 | 0.123 | 0.398 | 0.0171 | 1.07 | 0.638 | 0.278 | -0.695 (inactive) |
| CC(=O)OC[C@H]1O[C@H](C#CCCc2ccccc2)C=C[C@@H]1OC(C)=O | 0.829 | -0.399 (inactive) | 0.106 | -0.0727 | 0.376 | 2.2 | -0.332 | 0.179 | 0.697 | 0.127 | 0.538 | -0.417 | -0.34 | 0.884 | 0.518 | 0.461 | 0.0303 | 1.22 | -0.225 | -0.97 (inactive) |
| COC(=O)CC=C[C@@H](C)[C@@H](C=NOC(C)CN1CCCCc2nc(C)c(C)cc21)OC (stereo not given in full) | 0.276 | -0.472 (inactive) | 0.227 | -0.0439 | 0.301 | 0.043 | -0.0856 | 1.28 | 1.29 | 0.235 | 1.4 | 0.981 | 0.847 | 0 | 1.14 | 0.368 | 0.855 | 1.24 | 0.259 | -0.183 (inactive) |
| CO[C@@H]1C=CCC(=O)N[C@@H](C)C(=O)OC[C@@H](NS(=O)(=O)c2ccc(C)cc2)[C@H](C)C=CCC(=O)OC[C@H]1C | -1.19 | 0.51 (inactive) | -0.0898 | -0.242 | -0.662 | -0.971 | -0.0366 | -0.583 | 1.07 | -0.479 | -0.605 | -0.56 | -0.0987 | -0.14 | 0.833 | 0.638 | -0.198 | 0.841 | 0.326 | -0.567 (inactive) |
| C[C@@H]1CC[C@H]2C(=O)N3[C@@H](CC[C@@H](C)[C@@H]3c3ccc(Br)cc3)C(=O)N2[C@H]1c1ccc(Br)cc1 | 0.213 | -0.119 (inactive) | 0.0462 | 0.224 | -0.161 | 0.246 | -0.0873 | 0.31 | 0.391 | 0.344 | 0.0399 | -0.0695 | -0.104 | 0.122 | 0.301 | 0.13 | 1.48 | 0.52 | -0.0219 | -0.199 (inactive) |
| CC(C)[C@@H](OCc1ccccc1)[C@H](C)CON=C1[C@H]2CCn3c(=O)n(-c4ccccc4)c(=O)n3[C@H]2[C@H](O)[C@@H]2O[C@H]12 | 0.667 | 0.382 (inactive) | -0.0072 | -0.0527 | -0.0291 | 0.476 | -0.219 | 0.593 | 0.427 | -0.0949 | 2.57 | 0.246 | 0.0884 | -0.0016 | 0.759 | 0.324 | -0.139 | 0.689 | 0.192 | 0.0981 (inactive) |
| CCOC(=O)[C@H](CC(C)C)NC(=O)CCC1CC(OC(=O)NCc2ccc3c(c2)OCO3)CC2(CCCC(COC(=O)NCCOc3ccccc3)O2)O1 (stereo not given in full) | 0.232 | -0.198 (inactive) | 0.0469 | -0.178 | 0.166 | 1.22 | -0.248 | 1.33 | 0.99 | 1.14 | 0.424 | 1.17 | 0.0776 | 1.01 | 0.829 | 0.846 | 0.574 | 1.61 | 0.598 | 0.547 (inactive) |
| CC(=O)OC[C@H]1O[C@H](CC=NO[C@@H](C)c2cn([C@H](CO)Cc3ccccc3)nn2)C=C[C@@H]1OC(C)=O | 0.447 | 0.0225 (inactive) | 0.0517 | -0.0798 | 0.342 | 1.34 | 0.0198 | 0.987 | 0.394 | 0.506 | -0.0515 | 0.656 | -0.0806 | 0.827 | 0.679 | 0.45 | -1.56 | 1.05 | 0.233 | 1.36 (inactive) |
| CCOC(=O)CCN1C(=O)[C@H]2[C@H]3[C@H](O)[C@H](O)CC(=NNC(=O)OCc4ccc(OC)cc4)[C@H]3CC[C@H]2C1=O | 0.33 | 0.0321 (inactive) | -0.0328 | -0.061 | -0.0767 | 0.205 | -0.0428 | 0.576 | 0.382 | -0.0813 | -0.0305 | 0.568 | 0.0684 | 0.446 | -0.0495 | 0.0077 | -0.734 | 0.161 | 0.282 | 0.624 (inactive) |

Source: PubChem BioAssay
